# In paper PMC4336329 (PLoS ONE, 2015):
# About 2,200 (0.71%) of roughly 310,000 compounds showed an effect of 50% or more. The effect is printed as a negative number. The list comes from a sample in which strong results are over-represented; it also holds similar structures and randomly drawn compounds.
# Target: human ether-à-go-go-related gene (hERG) potassium channel (human, UniProt Q12809)
# Test: primary screen, population patch clamp on CHO cells stably expressing hERG; higher = less effect of the substance
# Description: Briefly, Chinese hamster ovary (CHO) cells stably expressing the hERG channel were dislodged from tissue culture flasks and dispensed into PPC plates. […] During the recording, background leak currents were estimated by a 100 ms step to -80 mV from an initial holding potential of -70 mV and subtracted from the subsequent current measurement. The campaign was conducted in two phases using slight differences in recording protocol. In the first phase, the initial voltage pulse used a 100 ms step to -30 mV from a holding potential of -70 mV, a 2 s conditioning step to +25 mV, and a 2 s test step to -30 mV. During the second phase of the screen, the potential during the conditioning step was raised to +45 mV. In both phases of the campaign, a secondary voltage pulse was applied using the same parameters as the second phase initial pulse. The initial and secondary pulses were applied in the absence of compound, and upon application of 1 μM and 10 μM test concentrations. Small molecule effects on hERG current density were quantified by […].
# Sequence of human ether-à-go-go-related gene (hERG) potassium channel (Q12809 whole entry, looked up): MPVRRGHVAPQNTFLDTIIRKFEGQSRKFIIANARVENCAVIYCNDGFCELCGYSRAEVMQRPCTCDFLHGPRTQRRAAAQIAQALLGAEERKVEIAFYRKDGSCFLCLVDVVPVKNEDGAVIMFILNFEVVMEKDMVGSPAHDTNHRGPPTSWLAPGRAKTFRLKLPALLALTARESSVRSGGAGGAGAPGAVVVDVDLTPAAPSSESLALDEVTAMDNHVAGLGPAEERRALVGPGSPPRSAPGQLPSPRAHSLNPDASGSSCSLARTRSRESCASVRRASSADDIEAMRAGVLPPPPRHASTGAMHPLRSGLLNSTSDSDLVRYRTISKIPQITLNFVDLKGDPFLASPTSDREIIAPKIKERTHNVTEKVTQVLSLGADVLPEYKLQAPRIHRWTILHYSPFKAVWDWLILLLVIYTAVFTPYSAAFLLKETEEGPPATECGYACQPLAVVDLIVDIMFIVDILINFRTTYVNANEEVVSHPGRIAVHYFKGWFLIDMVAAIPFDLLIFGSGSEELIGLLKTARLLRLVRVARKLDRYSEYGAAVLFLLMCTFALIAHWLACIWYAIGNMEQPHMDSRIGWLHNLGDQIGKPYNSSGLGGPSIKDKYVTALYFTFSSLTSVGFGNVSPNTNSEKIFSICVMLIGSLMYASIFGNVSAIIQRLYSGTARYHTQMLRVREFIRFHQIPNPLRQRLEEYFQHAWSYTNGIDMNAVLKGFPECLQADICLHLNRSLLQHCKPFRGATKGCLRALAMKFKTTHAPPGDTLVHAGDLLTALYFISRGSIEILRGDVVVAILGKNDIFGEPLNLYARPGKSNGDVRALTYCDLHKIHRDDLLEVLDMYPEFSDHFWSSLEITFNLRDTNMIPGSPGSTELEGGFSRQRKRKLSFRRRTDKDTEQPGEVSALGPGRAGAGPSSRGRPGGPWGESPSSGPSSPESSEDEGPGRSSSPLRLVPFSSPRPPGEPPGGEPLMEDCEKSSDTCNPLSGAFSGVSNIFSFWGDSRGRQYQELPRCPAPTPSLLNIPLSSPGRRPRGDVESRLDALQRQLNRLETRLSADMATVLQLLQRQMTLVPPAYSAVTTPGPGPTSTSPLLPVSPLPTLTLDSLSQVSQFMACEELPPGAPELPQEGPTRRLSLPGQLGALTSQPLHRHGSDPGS
row,Structure (SMILES),"hERG current change (%, negative = inhibition) at 1uM [%]"
1,O=C(c1ccc(C(F)(F)F)cc1)C1CCCN(Cc2cccn2-c2ncccn2)C1 (centres unmarked),-88
2,COc1ccc(NC(=O)CN2CCC(C(N)=O)CC2)cc1,2.62
3,CCCn1c(N2CCN(C(=O)/C=C/C(=O)O)CC2)nc2ccccc21,14.7
4,CCOc1ccc(C(=O)N2CCCCCC2)cc1,9.17
5,Cc1ccc(COC(=O)c2cc(S(=O)(=O)N3CCCCC3)ccc2N2CCOCC2)cc1,-1.22
6,COC(=O)c1ccsc1NC(=O)CN1CCN(Cc2ccc3c(c2)OCO3)CC1,-59.7
7,O=C(NC1CCCN(Cc2ccc(Cl)cc2)C1)c1c(F)cccc1F (centres unmarked),17.1
8,Cc1ccc(OCC(=O)Nc2ccc3c(c2)nc(CCN2CCN(C)CC2)n3C)cc1,-5.14
9,O=C1c2ccccc2C(O)(c2ccccc2)N1C1CC1 (centres unmarked),-8.45
10,COc1ccc(-n2c(SCC(=O)NCc3cccs3)nc3[nH]ncc3c2=O)cc1,-7.44
11,COc1ccccc1C(=O)Nc1ccnn1C1CCN(Cc2ccn[nH]2)CC1,1.62
12,COc1ccc(NC(=O)c2cccc(S(=O)(=O)N3CCCC3)c2)cc1OC,2.14
13,COc1cccc(CC2(CO)CCCN(Cc3cn[nH]c3-c3ccc(F)cc3)C2)c1 (centres unmarked),6.39
14,CCc1ccc(N(CC(=O)Nc2ccccc2C(=O)N2CCOCC2)S(C)(=O)=O)cc1,8.28
15,Cc1nnsc1C(=O)N1CCCC(C(=O)c2ccc(C(F)(F)F)cc2)C1 (centres unmarked),3.88
16,CN(CCc1ccccn1)Cc1ccc(Cl)c(Cl)c1,-0.903
17,CCCCN(CCCC)CC(O)COc1ccccc1C(=O)Nc1ccccc1 (centres unmarked),-55
18,CSc1ccc(C(=O)C2CCCN(Cc3cccc4nccnc34)C2)cc1 (centres unmarked),-82
19,O=C(O)c1ccc(CNCc2ccc(Cl)cc2)cc1,11.3
20,Cc1ccc(S(=O)(=O)N2CCCC(C(=O)NNCC(=O)Nc3cc(F)ccc3F)C2)cc1 (centres unmarked),-0.56
21,CCC1CCCCN1CC(=O)c1c(C)[nH]c2ccc(OC)cc12 (centres unmarked),-5.25
22,CN(Cc1cccc2cnccc12)C(=O)CCc1nnc(CCc2ccccc2)o1,-5.46
23,Br.COc1ccc(C2=CSC3=NCCN23)cc1OC,7.66

row,Structure (SMILES),"hERG current change (%, negative = inhibition) at 1uM [%]"
1,Cc1nc(N)nc(SCc2ccc([N+](=O)[O-])cc2)c1N,-70.8
2,COc1ccc(OCC(=O)Nc2c(C(=O)N(CCN(C)C)Cc3ccco3)oc3ccccc23)cc1,-82.2
3,CCN(CC)CCCNC(=O)C1CCC(CNS(=O)(=O)c2c(C)cc(C)cc2C)CC1 (centres unmarked),12.6
4,O=C(NC1CCN(Cc2ccccc2)CC1)C1CCN(c2nnc(-n3cccc3)s2)CC1,-28.2
5,O=C(CN1CCN(C(=O)c2cccc(-n3cnnn3)c2)CC1)Nc1ccccc1Cl,-92.9
6,CCOc1ccccc1NC(=O)C(OC(=O)c1ccccc1)c1ccccc1 (centres unmarked),32.8
7,NC(=O)c1cc(S(=O)(=O)N2CCN(c3ccc([N+](=O)[O-])cc3)CC2)cs1,-59.3
8,CCOc1ccc(NC(=O)CN2CCN(Cc3c(F)cccc3F)CC2)cc1,-50.7
9,O=C(COC(=O)c1nc(Cl)ccc1Cl)Nc1ncc(Cl)cc1Cl,14.4
10,CSc1ccc(NC(=O)NCCCN2CCC(Cc3ccccc3)CC2)cc1,-76
11,Cn1c(=O)c(C(=O)CN2CCN(Cc3ccc4c(c3)OCO4)CC2)c(N)n(Cc2ccccc2)c1=O,-40.4
12,Cc1ccc(OCC(O)CN2CCN(c3ccc(C)cc3)CC2)cc1 (centres unmarked),-3.83
13,CCC(Oc1ccccc1)C(=O)N(C)CC(=O)N(CC(C)C)c1c(N)n(CC(C)C)c(=O)[nH]c1=O (centres unmarked),7.85
14,Cc1cc2oc(=O)cc(CN3CCN(S(=O)(=O)/C=C/c4ccccc4)CC3)c2cc1C,14.5
15,CC(C)CCN1CCN(Cc2nc3ccccc3s2)CC1CCO (centres unmarked),-8.09
16,COCCNc1nc(CSc2ccccc2)nc2sc(C)c(C)c12,11.8
17,CCN1CCN(c2nc(Nc3cccc(C)c3)nc(N)c2[N+](=O)[O-])CC1,-36.9
18,COC(=O)c1ccc(N2C(=O)CC(N(C)Cc3ccccc3)C2=O)cc1 (centres unmarked),13.1
19,Cn1c(CN2CCCC2)nc2cc(NS(=O)(=O)c3ccc(Cl)cc3)ccc21,-31
20,CC(C)c1ccc(/C=C(\NC(=O)c2ccccc2)C(=O)NCCN2CCOCC2)cc1,-21.9
21,COc1ccc(C(=O)Nc2ccnn2C2CCN(CCC(C)c3ccc(C)o3)CC2)cc1 (centres unmarked),-18
22,CCCn1c(=N)c(C(=O)NC2CCCC2)cc2c(=O)n3cccc(C)c3nc21,-84.1
23,CCCCN(C(=O)c1ccc(C)c(S(=O)(=O)N2CCOCC2)c1)c1c(N)n(CCCC)c(=O)[nH]c1=O,5.43

row,Structure (SMILES),"hERG current change (%, negative = inhibition) at 1uM [%]"
1,OC1(c2ccc(Cl)cc2)CCN(Cc2c[nH]c3ccccc23)CC1,-27.6
2,Cc1ccc(S(=O)(=O)c2cc3c(=O)n4ccccc4nc3n(CCCN3CCOCC3)c2=N)cc1C,2.37
3,Cc1ccc(C(C)NC(=O)CSc2ccc(S(=O)(=O)N3CCOCC3)cn2)cc1C (centres unmarked),5.8
4,CCOC(=O)C1(CC2CC2)CCN(Cc2cnc(N(C)C)s2)CC1,3.01
5,O=c1c2[nH]c3ccc(Cl)cc3c2ncn1CCN1CCCCC1,-43.9
6,COC(=O)c1cc2c(ccn2-c2ccc(F)cc2)n1Cc1ccc(OC)cc1,0.901
7,COc1ccc(CNC(=O)CN2CCC(C(=O)c3ccc(OC)cc3)CC2)cc1,-15.3
8,Cl.OC(COc1ccc(Cl)cc1)CN1CCC(Cc2ccccc2)CC1 (centres unmarked),-89.6
9,Cc1cccn2c(=O)c3cc(C(=O)NC4CCCCC4)n(C)c3nc12,13.8
10,CCCNc1cc(C)oc(=O)c1C(=O)CC,18.4
11,CCCCOc1ccc(CSC(=N)N)cc1[N+](=O)[O-].Cl,-26.4
12,O=C(CCN1CCCCC1)Nc1ccc(Cl)cc1C(=O)c1ccccc1,-42.9
13,COC(=O)C1=C(C)N(C)C(=O)NC1c1c(O)ccc2ccccc12 (centres unmarked),6.78
14,O=C(O)C(=O)O.c1ccc(-c2ccccc2OCCN2CCCCC2)cc1,-4.98
15,O=C(N/C(=C/c1ccccc1)C(=O)N1CCOCC1)c1ccc([N+](=O)[O-])cc1,-19.6
16,O=C(CO/N=C/c1ccc(OC(F)F)cc1)NCc1ccc(F)cc1,-52
17,COc1cc(C(=S)N2CCOCC2)ccc1OC(=O)c1ccc([N+](=O)[O-])cc1[N+](=O)[O-],15.5
18,COc1ccc(OCCCCN2CCC(C)CC2)cc1.O=C(O)C(=O)O,0.418
19,CCc1ccc(NC(=S)N(CCN2CCCCC2)Cc2ccco2)cc1,-34.7
20,O=C(Nc1cc(Cl)ccc1N1CCOCC1)c1cc2ccccc2o1,8.14
21,COc1ccc(-n2c(O)c(/C=C3\C=Nc4ccc(Br)cc43)c(=O)[nH]c2=O)cc1,12
22,Cc1c(CN(C)C)c2c(n1C)C(=O)c1ccc(Br)cc1-2.Cl,-2.4
23,Cn1c(N)c(C(=O)COC(=O)c2ccccc2NCc2ccco2)c(=O)n(C)c1=O,9.3

row,Structure (SMILES),"hERG current change (%, negative = inhibition) at 1uM [%]"
1,CCn1c(SCC(=O)c2cc(C)n(-c3ccc(C(=O)OC)cc3)c2C)nnc1-c1cccnc1,1.88
2,CCOC(=O)c1csc(NC(C)=O)n1,7.33
3,O=C(NCc1ccco1)C1CCN(S(=O)(=O)c2ccccc2C(F)(F)F)CC1,12.6
4,CCN1CCN(CCCN(Cc2ccco2)C(=S)Nc2ccc(Cl)cc2)CC1,-18.6
5,COc1ccc(NC(=O)CN2CCN(CC(=O)Nc3ccc(F)cc3)CC2)c(OC)c1,-83.3
6,Br.O=C(CN1C2=NCCCN2c2ccccc21)c1ccc([N+](=O)[O-])cc1,-54
7,COc1ccc(NC(=O)CSc2nnc(Cn3c(=O)sc4ccccc43)n2C)c(OC)c1,-2.58
8,Cc1cccc2sc(N(CCCN(C)C)C(=O)c3ccco3)nc12.Cl,-54.8
9,Cc1cccc(C2c3[nH]c4ccccc4c3CCN2C(=O)c2cc(CC(C)C)nc(C)n2)n1 (centres unmarked),14
10,CC(C)C[C@@H](COc1ccccc1)N1CCN(CC(C)C)CCC1=O,-21.2
11,Cc1ccccc1OCC(O)CN1CCN(CC(O)COc2ccccc2C)CC1 (centres unmarked),-50.4
12,CCCc1ccc2c(N)c(C#N)sc2n1,1.34
13,Cl.O=C(OCCN1CCOCC1)c1ccc2c(c1)OCCO2,8.19
14,CCOC(=O)c1ccc(NC(=S)N(CCCN(CC)CC)Cc2ccco2)cc1,-57.9
15,CN(C)CCCN(C(=O)COc1ccccc1)c1nc2c(Cl)cccc2s1.Cl,-45.5
16,COC(=O)c1cc(Cl)cc(Cl)c1OS(=O)(=O)N(C)C,1.43
17,CC(CCc1ccccc1)NC(=O)COC(=O)c1ccc([N+](=O)[O-])cc1 (centres unmarked),5.37
18,CN1CCN(C(=O)c2cnn(-c3ccccc3)c2NC(=O)c2ccccc2Br)CC1,15.2
19,COc1ccc(C(=O)ON=C2CCN(c3ccc([N+](=O)[O-])cc3)CC2)cc1,-57.7
20,C/C=C(\C)CN1CCC(Oc2cc(C(=O)NC3CC3)ccc2OC)CC1,-59.9
